CtBP-E1A inh: blocks the CtBP interaction with E1A; AlphaScreen GST-E1A/His-CtBP binding, 1536-well; hits give low values; activity change, % (no concentration beside the values); actives 0.49% (n = 340,000)
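AlphaScreen with 125 nM GST-E1A and 125 nM His-CtBP (5X stocks) in Tris pH 8.0, 300 mM NaCl, BSA, Tween 20, TCEP. Compounds preincubated 2 h at 37 deg C, then glutathione donor/nickel acceptor beads added for 1 h at 37 deg C in dark.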
hERG WT inh: KCNH2 (human, wildtype) channel inhibition. activity change, % at 1.84 µM. U2OS, BacMam KCNH2, thallium flux FluxOr; hits give low values. actives 0.37% (n = 340,000). Q12809;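 active means maximum activity change below -70%; inconclusive means maximum activity change between -70% and -50%; inactive means maximum activity change above -50%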
Target sequence (Q12809 whole entry, looked up): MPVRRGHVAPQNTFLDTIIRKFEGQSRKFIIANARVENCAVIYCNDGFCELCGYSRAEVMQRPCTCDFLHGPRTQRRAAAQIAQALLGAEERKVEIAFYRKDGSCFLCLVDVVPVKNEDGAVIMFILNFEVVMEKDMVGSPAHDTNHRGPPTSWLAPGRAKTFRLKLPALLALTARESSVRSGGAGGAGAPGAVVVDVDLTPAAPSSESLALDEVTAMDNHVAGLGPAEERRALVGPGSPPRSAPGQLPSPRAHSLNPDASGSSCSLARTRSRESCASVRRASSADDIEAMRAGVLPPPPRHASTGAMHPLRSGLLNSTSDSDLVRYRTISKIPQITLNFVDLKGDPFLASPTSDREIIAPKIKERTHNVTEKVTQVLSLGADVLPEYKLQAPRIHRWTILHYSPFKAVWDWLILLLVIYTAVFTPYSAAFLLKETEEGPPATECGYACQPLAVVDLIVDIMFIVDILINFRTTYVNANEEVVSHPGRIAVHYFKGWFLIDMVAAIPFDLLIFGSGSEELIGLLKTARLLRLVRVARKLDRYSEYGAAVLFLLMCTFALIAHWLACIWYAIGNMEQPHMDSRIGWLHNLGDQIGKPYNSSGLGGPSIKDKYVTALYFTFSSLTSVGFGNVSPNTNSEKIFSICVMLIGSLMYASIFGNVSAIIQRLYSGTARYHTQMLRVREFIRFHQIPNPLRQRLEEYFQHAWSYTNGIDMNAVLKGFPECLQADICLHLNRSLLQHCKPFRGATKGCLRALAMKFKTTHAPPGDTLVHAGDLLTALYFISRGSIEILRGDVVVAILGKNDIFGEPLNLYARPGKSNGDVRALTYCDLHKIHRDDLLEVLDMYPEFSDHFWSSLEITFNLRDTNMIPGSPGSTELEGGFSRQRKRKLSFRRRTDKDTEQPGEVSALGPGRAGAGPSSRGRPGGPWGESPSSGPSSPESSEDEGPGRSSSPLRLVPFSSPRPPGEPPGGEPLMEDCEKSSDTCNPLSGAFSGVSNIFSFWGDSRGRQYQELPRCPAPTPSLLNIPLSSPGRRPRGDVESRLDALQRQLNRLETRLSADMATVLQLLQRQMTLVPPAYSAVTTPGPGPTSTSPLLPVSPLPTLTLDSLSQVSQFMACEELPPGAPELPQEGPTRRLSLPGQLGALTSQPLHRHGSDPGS
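U2OS cells transduced with wild-type KCNH2 virus are loaded with FluxOr dye for 45 min, and thallium flux is measured in kinetic reads before and after stimulation buffer. Rate constants are normalized to DMSO controls.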
Six1-Eya2 inh: inhibitors of human Six1/Eya2 interaction; actives 0.56% (n = 360,000); activity change, % (test concentration not listed); AlphaScreen GST-Six1/His-Eya2 binding, biochemical; hits give low values
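Six1/Eya2 binding was read as AlphaScreen signal after compounds were pinned into GST-Six1 plus His-tagged Eya2 (5X stock 250/500 nM) in pH 8.0 Tris/NaCl/TCEP buffer, beads added, then incubated 1 h, 37 C, dark.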
KCNH2 3.1 inh: inhibitors of human KCNH2 3.1 potassium channel isoform. activity change, % (tested at about 1.8 µM). U2OS KCNH2 3.1, thallium flux FluxOr; hits give low values. actives 0.95% (n = 340,000). AID 720553;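 active means maximum activity change below -70%; inconclusive means maximum activity change from -70% to -50%; inactive means maximum activity change above -50%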;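 further: thallium influx rate constant from kinetic fluorescence after stimulation buffer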
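Steps: virus added to U2OS suspension (4 h, RT, dark); medium with 10% FBS added, cells plated, 37 C overnight; FluxOr/Red40 loading buffer 45 min RT; stimulation buffer, 2 min kinetic read; rate constant normalized.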
JMJD2E inh: JMJD2E (human) inhibition | B2RXH2 | JMJD2E catalytic domain, FDH-coupled NADH fluorescence (FDH is formaldehyde dehydrogenase) | Potency, µM (top dose mostly 57.1 µM), usual class: inhibitors | actives 1.6% (n = 230,000) | AID 2147; active means well fitted inhibition curve with a large enough effect, not every such curve was filed as active; inconclusive means small, poorly fitted or top-dose-only effect, or another doubt; inactive means no such curve, though single readings can be large or run the other way; further: nearly all actives have a fitted effect of over 50% in size
Of the large screens only hits and unclear results are named; the others gave an inactive call. An excerpt weighted towards active compounds, which were near 2% of everything screened. Unless noted, no stated cut-off is given here; in the data, active means activity change below about -65%; inconclusive means mostly about -30% to -63%; inactive means weaker than that.

O=C(C1CC(=O)N(C2CCCCC2)C1)N1CCc2ccccc21 (stereo not given)	none (no result: CtBP-E1A inh, hERG WT inh)
C/C(=N\Nc1nnc(C)c(=O)[nH]1)C(=O)O	CtBP-E1A inh -87.2, Six1-Eya2 inh -89.2
COc1cc2[nH]c(=S)nc(NCCCOC(C)C)c2cc1OC	CtBP-E1A inh -93, Six1-Eya2 inh -86, JMJD2E inh inconclusive
O=C(CCCCCn1c(=O)[nH]c2ccccc2c1=O)NCCCN1CCN(c2ccccc2F)CC1	hERG WT inh inconclusive, KCNH2 3.1 inh -70
Cc1ccc(CNC(=O)C(=O)NCC2OCCCN2S(=O)(=O)c2cccs2)cc1 (stereo not given)	none (no result: JMJD2E inh)
COc1cc2ccnc(C=O)c2cc1OC	Six1-Eya2 inh inconclusive (no result: JMJD2E inh)
Cc1ccc(CCNC(=O)Cn2ncc3c([nH]c4ccccc43)c2=O)cc1	none (no result: JMJD2E inh)
Cc1ccnn1CC(=O)N/N=C/c1cn[nH]c1-c1ccccc1	none
Cc1nc(N/N=C/c2cccnc2)cc(N2CCOCC2)n1	none (no result: JMJD2E inh)
Cc1[nH]c2ccc(C(=O)NCCCN3CCCC3)cc2c1C	none (no result: CtBP-E1A inh, JMJD2E inh)
CCOC(=O)/C=C1\CN(Cc2cc(OC)c(OC)c(OC)c2)S(=O)(=O)c2ccccc21	none (no result: JMJD2E inh)
NC(=O)c1ccc(N=Cc2ccc([N+](=O)[O-])s2)cc1	CtBP-E1A inh inconclusive, Six1-Eya2 inh inconclusive, JMJD2E inh 22µM
COc1ccc(C2=NOC(Cn3nc(C(=O)NCc4ccc(C)cc4)cc3-c3ccccc3)C2)cc1 (stereo not given)	none (no result: JMJD2E inh)
C#CCOCCOCCOCCNc1nc(N2CCN(C(=O)[C@H](CCCCN)n3cc([C@@H](N)C(C)CC)nn3)CC2)nc(N2CCN(C(=O)[C@H](CCCCN)n3cc([C@@H](N)CO)nn3)CC2)n1 (stereo not given in full)	JMJD2E inh 20µM (no result: CtBP-E1A inh, hERG WT inh, Six1-Eya2 inh, KCNH2 3.1 inh)
CC(NC(=O)C(=O)N1CCCCC1)C(c1cccs1)N1CCN(c2ccccc2F)CC1 (stereo not given)	none (no result: JMJD2E inh)
O=C(N/N=C/c1cccc(O)c1)c1ccc(NC(=O)C2CCCCC2)cc1	none (no result: JMJD2E inh)
Cc1ccccc1/C=N/n1c(-c2ccccn2)n[nH]c1=S	Six1-Eya2 inh -89.7
CN(C)c1ccc(C=NCCC2(O)CCOC(C)(C)C2)cc1 (stereo not given)	none
O=C(c1ccc(=O)oc1)N1CCCc2ccccc21	Six1-Eya2 inh inconclusive, JMJD2E inh 14.1µM
N#CCCN1CCN(C(=S)c2ccc(-c3ccc(Cl)cc3)o2)CC1	Six1-Eya2 inh inconclusive, JMJD2E inh 13µM
CSc1nc(Cc2ccc(Cl)cc2)nc2ccccc12	none
CC(C)c1nnc(NC(=O)C2CCN(C(=O)Nc3ccc(Cl)cc3)CC2)s1	none (no result: JMJD2E inh)
CCOC(=O)C1(Cc2cccc(OC)c2)CCN(Cc2cccn2-c2nccs2)CC1	hERG WT inh -82.6, KCNH2 3.1 inh -100.9
CCOCCCN(C)C1CCN(C(=O)c2oc3ccccc3c2NC(=O)c2cccc([N+](=O)[O-])c2)CC1	hERG WT inh -79, KCNH2 3.1 inh -107 (no result: JMJD2E inh)
c1ccc(COc2ccc(OCCCCN3CCCCC3)cc2)cc1	KCNH2 3.1 inh -97, JMJD2E inh inconclusive
Cc1ccc(S(=O)(=O)N2CCN(C(=O)CC(C)n3nc(C)c(Cl)c3C)CC2)cc1C (stereo not given)	none (no result: JMJD2E inh)
Cc1onc(-c2c(F)cccc2Cl)c1C(=O)NNC(=O)C1CCN(Cc2ccccc2)CC1	KCNH2 3.1 inh -102
COc1ccc(N(CC(=O)NCCSc2ccccc2)S(=O)(=O)c2ccccc2)cc1OC	none (no result: JMJD2E inh)
Cc1ccc(NNS(=O)(=O)c2ccc(C)cc2)cc1	JMJD2E inh 18µM
COc1ccc(N=Cc2cc(Cc3ccccc3Cl)cc([N+](=O)[O-])c2O)cc1OC	JMJD2E inh inconclusive (no result: CtBP-E1A inh)
COc1cccc(N(CC(=O)NCC2CCCO2)C(=O)CNS(=O)(=O)c2ccccc2)c1 (stereo not given)	KCNH2 3.1 inh -70
CN(C)S(=O)(=O)Nc1cccc(-c2cn3c(n2)SCC3)c1	KCNH2 3.1 inh -106.3 (no result: CtBP-E1A inh, JMJD2E inh)
Cn1nc(C(C)(C)C)cc1C(=O)NCc1ccc(N2CCCC2=O)cc1	none
Cc1cc(C)c2c(c1)NC(C(=O)O)C1CC=CC21 (stereo not given)	CtBP-E1A inh inconclusive, Six1-Eya2 inh inconclusive (no result: JMJD2E inh)
CCCCn1c(SCC(=O)NCc2ccco2)nc2c(sc3ccccc32)c1=O	JMJD2E inh 7.1µM
CC(C)C[C@@H](CC(=O)N[C@@H](CCC(=O)O)CC(=O)O)NC(=O)[C@@H]1CNCC[C@H]1NC(=O)C[C@H](CCCN)NC(=O)C[C@H](CO)NC(=O)[C@@H]1CCCC[C@H]1N	none (no result: CtBP-E1A inh, hERG WT inh, Six1-Eya2 inh, KCNH2 3.1 inh)
Cc1ccc(-c2cc(C(=O)NN=C3CCCC3)c3ccccc3n2)cc1	hERG WT inh -197.4, JMJD2E inh inconclusive
Cc1ccc(S(=O)(=O)NCC(=O)N(CC(=O)NCC2CCCO2)Cc2ccccc2Cl)cc1 (stereo not given)	hERG WT inh -233 (no result: JMJD2E inh)

Screening data deposited in PubChem by National Center for Advancing Translational Sciences (NCATS).
